The nature of assay [1]: yeast TOR pathway RPL19A-GFP modulators, primary screen, cell-based, S. cerevisiae, multiplex flow cytometry (AID 1862; in the data active = percent of DMSO control GFP below about 86%;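 also: lower values mimic rapamycin by blocking the RPL19A rise seen in DMSO cells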). The settings on record: S. cerevisiae RPL19A-GFP strain, flow cytometry fluorescence, 3 h; at 10 µM; stronger effect = lower value.
The nature of assay [2]: modulators of MEP2-GFP levels in yeast, primary screen, S. cerevisiae, multiplex flow cytometry (AID 1867;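 active = GFP response, as percent of the DMSO control, above the screen-wide mean plus 3 SD, about 139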;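 also: median GFP channel fluorescence of barcode-gated MEP2-GFP cells measured by flow cytometry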). The following applies: S. cerevisiae MEP2-GFP strain, 3 h, at 10 µM, stronger effect = higher value, 100% means same as DMSO wells.
A short description of assay [3]: modulators of CIT2-GFP expression in yeast, primary screen, S. cerevisiae, GFP fusion, multiplex flow cytometry (AID 1870;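 active = percent response above a set limit, the screen-wide mean plus 3 SD, cut at about 130% in these data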;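 also: barcoded CIT2-GFP strain pooled with four other GFP strains with rapamycin as positive control; median GFP fluorescence per well over plate mean of DMSO wells so 100% = DMSO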). The following applies: 3 h, at 10 µM, stronger effect = higher value.
The nature of assay [4]: modulators of LAP4-GFP expression in yeast, primary screen, S. cerevisiae, multiplex flow cytometry (AID 1873;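 active = GFP signal, as percent of the solvent control, above the screen mean plus 3 SD, about 149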). The following applies: 3 h, at 10 µM, stronger effect = higher value.
Assay [5] can be described thus: modulators of AGP1-GFP expression in yeast TOR pathway, primary screen, cell-based, multiplex flow cytometry, S. cerevisiae (AID 1887;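 active = GFP signal above the screen-wide mean plus 3 SD, that is over about 124.5% of the solvent control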;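 also: AGP1-GFP fusion strain of S. cerevisiae within a five-strain barcoded multiplex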). The settings on record: 3 h, at 10 µM, stronger effect = higher value.
The nature of assay [6]: inhibitors of CD8+ T cell-vesicle binding, pilot screen, LFA-1/ICAM-1 modulator project, MLPCN validation set, flow cytometry (AID 2523;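 active = response below a set limit, under 55% cells CD8-positive and vesicle-bound, and CD8 cells' 90th-percentile brightness under 279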;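 as to vesicle binding response: mean PE anti-B7-1 fluorescence of CD8+ cells relative to row control; 100% = QL9-loaded vesicles with DMSO vehicle in the same plate row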). The settings on record: 2C mouse CD8+ T cells, at 7 µM, stronger effect = lower value; double positive events: measured here: CD8+/vesicle+ event percentage.
Assay [7] deals with Integrin beta-1 (Homo sapiens) + Integrin alpha-4 (Homo sapiens) (UniProt P13612+P05556). The assay can be described thus: inhibition of HUTS-21 binding to VLA-4, pilot screen, VLA-4 allosteric modulator project, U937 cells, HUTS-21 mAb, flow cytometry, validation set (AID 2674;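 active = inhibition above 50%, about 3 SD of the validation set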;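 also: antibody binding induced by the VLA-4 ligand LDV present at three times its Kd; 0% = LDV ligand with antibody and no compound and 100% = antibody without LDV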). The following applies: HUTS-21 LIBS mAb binding, at 6.7 µM, stronger effect = higher value, binding induced by LDV ligand.
Sequence of Integrin beta-1 (Homo sapiens) + Integrin alpha-4 (Homo sapiens) (P05556 whole entry, looked up): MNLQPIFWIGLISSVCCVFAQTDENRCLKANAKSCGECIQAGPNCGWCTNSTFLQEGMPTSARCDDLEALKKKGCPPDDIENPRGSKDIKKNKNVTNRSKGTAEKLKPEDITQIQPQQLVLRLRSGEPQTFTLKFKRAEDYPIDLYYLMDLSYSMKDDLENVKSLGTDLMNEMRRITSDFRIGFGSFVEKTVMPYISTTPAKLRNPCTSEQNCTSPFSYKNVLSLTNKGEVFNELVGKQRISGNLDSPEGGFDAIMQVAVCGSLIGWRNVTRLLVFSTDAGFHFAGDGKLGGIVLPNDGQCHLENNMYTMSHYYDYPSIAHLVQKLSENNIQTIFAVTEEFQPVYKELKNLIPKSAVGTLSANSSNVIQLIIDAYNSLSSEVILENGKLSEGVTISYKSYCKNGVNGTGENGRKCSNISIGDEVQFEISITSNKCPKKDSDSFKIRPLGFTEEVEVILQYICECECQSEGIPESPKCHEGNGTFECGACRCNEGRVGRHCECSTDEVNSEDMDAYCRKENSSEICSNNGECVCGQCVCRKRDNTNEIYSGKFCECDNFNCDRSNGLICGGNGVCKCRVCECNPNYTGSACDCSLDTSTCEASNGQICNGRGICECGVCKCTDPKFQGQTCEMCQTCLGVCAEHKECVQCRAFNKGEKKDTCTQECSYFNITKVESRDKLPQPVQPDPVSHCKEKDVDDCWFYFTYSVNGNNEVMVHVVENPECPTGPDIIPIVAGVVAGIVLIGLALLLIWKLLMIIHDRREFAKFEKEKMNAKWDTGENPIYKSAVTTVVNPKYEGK
Sequence of Integrin beta-1 (Homo sapiens) + Integrin alpha-4 (Homo sapiens) (P13612 whole entry, looked up): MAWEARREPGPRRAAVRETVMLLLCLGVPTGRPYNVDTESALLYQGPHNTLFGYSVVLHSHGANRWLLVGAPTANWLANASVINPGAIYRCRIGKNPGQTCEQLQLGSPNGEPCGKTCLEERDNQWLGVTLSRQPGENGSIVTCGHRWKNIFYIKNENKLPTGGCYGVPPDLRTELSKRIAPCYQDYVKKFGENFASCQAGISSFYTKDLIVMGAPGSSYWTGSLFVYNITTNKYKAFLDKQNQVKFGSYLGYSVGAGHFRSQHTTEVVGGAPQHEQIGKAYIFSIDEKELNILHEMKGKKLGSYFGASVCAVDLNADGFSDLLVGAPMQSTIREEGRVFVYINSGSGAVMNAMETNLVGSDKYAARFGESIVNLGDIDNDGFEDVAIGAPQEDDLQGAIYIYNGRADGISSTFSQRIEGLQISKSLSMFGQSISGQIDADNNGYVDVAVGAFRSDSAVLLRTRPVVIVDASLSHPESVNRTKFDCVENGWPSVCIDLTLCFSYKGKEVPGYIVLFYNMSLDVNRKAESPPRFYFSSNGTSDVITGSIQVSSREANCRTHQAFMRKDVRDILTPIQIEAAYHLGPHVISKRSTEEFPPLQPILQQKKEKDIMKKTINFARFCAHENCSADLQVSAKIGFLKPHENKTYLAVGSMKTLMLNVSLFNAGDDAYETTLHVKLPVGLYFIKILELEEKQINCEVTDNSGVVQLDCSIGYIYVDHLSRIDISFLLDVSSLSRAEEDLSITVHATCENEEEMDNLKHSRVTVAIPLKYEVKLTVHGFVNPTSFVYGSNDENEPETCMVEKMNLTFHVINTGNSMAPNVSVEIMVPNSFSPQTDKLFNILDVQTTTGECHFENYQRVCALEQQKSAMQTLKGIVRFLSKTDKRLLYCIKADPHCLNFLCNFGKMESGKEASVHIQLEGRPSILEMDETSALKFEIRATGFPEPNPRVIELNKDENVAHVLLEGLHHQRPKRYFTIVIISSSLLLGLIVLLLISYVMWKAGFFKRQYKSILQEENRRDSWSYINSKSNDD

Assay [8] in a line: superoxide lowering in aged yeast cells, pilot screen, validation compound set (AID 2706;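 active = superoxide response below 65% of plate, a cut near 3 SD across the whole screen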;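 also: yeast exposed to compound for one week at 30 degrees C before staining; 100% = mean of all compound wells on the same plate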). The settings on record: S. cerevisiae aging, superoxide DHE fluorescence; at 10 µM; stronger effect = lower value.
For assay [9], the target named is Beta-adrenergic receptor kinase 1 (Homo sapiens) (UniProt P25098). Put plainly: GRK2 binders displacing RNA aptamer, biochemical, validation, human GRK2, bead flow cytometry (AID 488806;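 active = aptamer binding inhibition above 30%, about 3 SD of noise from non-fluorescent compounds; inactive = inhibition at or below 30%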). The following applies: bead-bound GRK2, FAM-aptamer displacement, at 10 µM, stronger effect = higher value.
Sequence of Beta-adrenergic receptor kinase 1 (Homo sapiens) (P25098 whole entry, looked up): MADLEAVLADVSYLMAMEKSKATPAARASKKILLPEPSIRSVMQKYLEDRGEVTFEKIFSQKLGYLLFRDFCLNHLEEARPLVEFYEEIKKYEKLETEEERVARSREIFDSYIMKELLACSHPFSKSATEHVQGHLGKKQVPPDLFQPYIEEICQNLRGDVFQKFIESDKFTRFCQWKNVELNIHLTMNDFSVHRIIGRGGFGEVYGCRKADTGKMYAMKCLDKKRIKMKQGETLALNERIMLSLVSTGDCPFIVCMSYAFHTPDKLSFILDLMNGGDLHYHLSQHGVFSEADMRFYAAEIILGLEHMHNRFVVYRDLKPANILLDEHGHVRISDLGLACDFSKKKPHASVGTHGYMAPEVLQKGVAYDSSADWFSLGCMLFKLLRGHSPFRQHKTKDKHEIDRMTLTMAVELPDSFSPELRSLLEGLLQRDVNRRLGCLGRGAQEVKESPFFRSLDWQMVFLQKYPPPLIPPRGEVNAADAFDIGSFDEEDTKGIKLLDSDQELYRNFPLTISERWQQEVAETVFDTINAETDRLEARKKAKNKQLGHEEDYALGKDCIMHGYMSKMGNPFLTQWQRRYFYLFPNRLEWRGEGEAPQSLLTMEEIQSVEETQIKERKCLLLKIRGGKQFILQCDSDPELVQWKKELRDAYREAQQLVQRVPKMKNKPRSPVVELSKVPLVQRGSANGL
For assay [10], the target named is Beta-2 adrenergic receptor (Homo sapiens) (UniProt P07550). The assay can be described thus: beta2AR agonists driving receptor internalization, pilot screen, cell-based, FAP fluorogen, flow cytometry, validation set (AID 504459;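 active = percent response above 42, roughly 3 SD of non-fluorescent test compounds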;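 also: agonist-driven loss of surface beta2AR via internalization measured by FAP dye flow cytometry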). The settings on record: Am2.2-beta2AR cells, FAP surface receptor flow cytometry; at 10 µM; stronger effect = higher value.
Sequence of Beta-2 adrenergic receptor (Homo sapiens) (P07550 whole entry, looked up): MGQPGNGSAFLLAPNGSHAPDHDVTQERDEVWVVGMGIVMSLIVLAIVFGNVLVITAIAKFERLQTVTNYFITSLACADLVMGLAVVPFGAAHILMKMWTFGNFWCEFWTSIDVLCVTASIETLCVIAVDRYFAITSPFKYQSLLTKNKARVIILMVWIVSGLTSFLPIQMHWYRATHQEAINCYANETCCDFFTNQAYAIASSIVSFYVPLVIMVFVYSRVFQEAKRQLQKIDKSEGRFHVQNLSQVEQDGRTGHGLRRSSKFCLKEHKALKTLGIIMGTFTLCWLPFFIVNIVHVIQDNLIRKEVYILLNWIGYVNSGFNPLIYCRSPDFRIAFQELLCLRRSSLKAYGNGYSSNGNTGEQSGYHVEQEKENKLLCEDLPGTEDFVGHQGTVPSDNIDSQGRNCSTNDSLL
The target in assay [11] is AP-2 complex subunit beta (Homo sapiens) (UniProt P63010). Put plainly: inhibitors of arrestin peptide binding to AP2, pilot screen, biochemical, validation set, GST-AP2 beads, flow cytometry (AID 504541;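 active = inhibition above 54%, about 3 SD of non-fluorescent compounds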;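 also: AP2 carries R879A mutation and is captured from E. coli lysate; bead-bound FITC arrestin peptide fluorescence measuring arrestin peptide binding to AP2; 0% = DMSO wells and 100% = excess unlabeled arrestin peptide control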). The following applies: FITC arrestin peptide, at 10 µM, stronger effect = higher value, AP2 beta2 appendage fragment, R879A mutant.
Sequence of AP-2 complex subunit beta (Homo sapiens) (P63010 whole entry, looked up, the tested form may be a part, one chain of several): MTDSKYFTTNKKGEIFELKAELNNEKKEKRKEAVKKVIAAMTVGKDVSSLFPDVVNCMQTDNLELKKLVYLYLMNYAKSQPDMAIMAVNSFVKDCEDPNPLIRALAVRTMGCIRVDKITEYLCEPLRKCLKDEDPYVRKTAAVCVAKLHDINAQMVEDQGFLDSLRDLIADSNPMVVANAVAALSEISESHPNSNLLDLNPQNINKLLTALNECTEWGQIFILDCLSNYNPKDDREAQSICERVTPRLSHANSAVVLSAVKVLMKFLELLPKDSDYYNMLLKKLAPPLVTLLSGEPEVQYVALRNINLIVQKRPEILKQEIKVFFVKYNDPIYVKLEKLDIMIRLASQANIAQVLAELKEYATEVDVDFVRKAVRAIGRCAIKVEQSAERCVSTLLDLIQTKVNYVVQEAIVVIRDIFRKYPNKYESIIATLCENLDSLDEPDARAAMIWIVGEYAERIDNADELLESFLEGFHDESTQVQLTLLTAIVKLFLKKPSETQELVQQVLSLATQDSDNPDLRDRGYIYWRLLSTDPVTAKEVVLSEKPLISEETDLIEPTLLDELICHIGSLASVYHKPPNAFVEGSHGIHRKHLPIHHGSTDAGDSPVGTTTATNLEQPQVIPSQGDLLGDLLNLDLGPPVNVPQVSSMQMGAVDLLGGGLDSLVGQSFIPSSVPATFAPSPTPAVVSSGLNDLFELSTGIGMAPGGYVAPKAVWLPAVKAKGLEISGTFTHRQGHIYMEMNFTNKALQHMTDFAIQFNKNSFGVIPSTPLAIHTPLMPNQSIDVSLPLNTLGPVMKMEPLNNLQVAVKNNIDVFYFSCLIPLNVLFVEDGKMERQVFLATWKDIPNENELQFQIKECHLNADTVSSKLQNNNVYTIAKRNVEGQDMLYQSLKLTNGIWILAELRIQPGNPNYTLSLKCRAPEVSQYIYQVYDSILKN
Assay [12] is described as follows: yeast V-ATPase proton transport modulators, S. cerevisiae, pHLuorin, HTS validation (AID 504600).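 Also: plate controls were DMSO for no effect and reference compound for full effect.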 The settings on record: S. cerevisiae pHLuorin cytosolic pH, at 10 µM, stronger effect = higher value.
The test system of assay [13] is anti-desmoglein-3 scFv antibody binding to human DSG3. Put plainly: inhibitors of anti-DSG3 scFv binding to DSG3, pilot screen, biochemical, validation compound set, bead-based, flow cytometry (AID 588368;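 active = binding below the plate cutoff, the plate median minus 3 SD, with a reading above zero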;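 also: signal is the median channel fluorescence of bead-bound GFP antibody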). The following applies: Protein G beads, DSG3-Fc, scFv-GFP binding, at 10 µM, stronger effect = lower value.
Assay [14] in a line: inhibitors of fungal efflux pumps CDR1, CDR2, MDR1, pilot screen, validation compound set, multiplex, phenotypic (AID 588506;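 active = efflux inhibition above 0.42, the validation set average plus 4 SD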;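 also: Nile Red retained in cells so higher fluorescence means more efflux inhibition; 0 = negative control wells and 1 = enniatin B 25 µM full block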). The settings on record: S. cerevisiae pump-expressing triplex, Nile Red efflux flow cytometry; at 10 µM; stronger effect = higher value; the pumps come from Candida albicans.
The target of assay [15] is ATP-binding cassette sub-family B member 6 (Homo sapiens) (UniProt Q9NP58). The assay can be described thus: ABCB6 transporter inhibitors, pilot screen, K562-ABCB6 cells, flow cytometry, validation set (AID 588550;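 active = inhibition above the screen-wide mean plus 3 SD, about 51%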;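 also: 0% = DMSO wells and 100% = benzethonium chloride 70 µM positive control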). The following applies: K562-ABCB6 porphyrin accumulation, 1 h, at 10 µM, stronger effect = higher value.
Sequence of ATP-binding cassette sub-family B member 6 (Homo sapiens) (Q9NP58 whole entry, looked up): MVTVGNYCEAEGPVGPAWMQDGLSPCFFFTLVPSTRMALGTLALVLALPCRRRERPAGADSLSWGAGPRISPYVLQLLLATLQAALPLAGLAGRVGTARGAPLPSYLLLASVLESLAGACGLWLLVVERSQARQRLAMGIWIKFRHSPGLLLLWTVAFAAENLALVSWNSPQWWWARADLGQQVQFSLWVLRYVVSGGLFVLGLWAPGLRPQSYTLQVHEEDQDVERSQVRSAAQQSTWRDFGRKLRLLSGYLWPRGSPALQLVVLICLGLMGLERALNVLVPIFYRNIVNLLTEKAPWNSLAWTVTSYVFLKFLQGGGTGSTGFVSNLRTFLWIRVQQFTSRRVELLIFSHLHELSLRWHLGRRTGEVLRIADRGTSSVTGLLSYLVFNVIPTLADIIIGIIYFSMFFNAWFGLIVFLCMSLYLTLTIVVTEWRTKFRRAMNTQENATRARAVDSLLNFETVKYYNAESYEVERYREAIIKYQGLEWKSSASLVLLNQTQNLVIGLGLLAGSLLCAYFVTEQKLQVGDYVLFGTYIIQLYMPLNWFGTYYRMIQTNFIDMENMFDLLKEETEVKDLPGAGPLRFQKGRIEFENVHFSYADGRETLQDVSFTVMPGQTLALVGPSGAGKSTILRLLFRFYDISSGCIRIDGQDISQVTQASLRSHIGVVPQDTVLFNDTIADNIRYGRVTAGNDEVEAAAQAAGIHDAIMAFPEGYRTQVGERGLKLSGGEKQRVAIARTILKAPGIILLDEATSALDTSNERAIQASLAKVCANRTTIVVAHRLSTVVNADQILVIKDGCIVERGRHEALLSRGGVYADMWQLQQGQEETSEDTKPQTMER
Assay [16] in a line: promoters of myeloid differentiation in arrested cells, primary screen, cell-based, GFP/MAC1 double positive, flow cytometry, validation set (AID 588685;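 active = differentiation response of at least 50%, scaled between solvent and reference control, from cells with both markers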;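 also: compound exposure lasts four days before antibody staining and flow analysis; 0% = DMSO wells and 100% = 5 µM fulvestrant positive control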). The following applies: ER-HoxA9 marrow cells, stronger effect = higher value, normalized: vehicle 0, fulvestrant 100.

Structures are written as SMILES. “And” between values parts separate entries of the source, which are not always exact repeats. Identical values can stand only once. Inconclusive results are not listed. The source made the active and inactive calls. Rule as the data show it, unless noted: active = response above about 15%; inactive = the rest.

With `COc1ccccc1OCC(=O)O`, in assay [1], the percent of DMSO control GFP is 96.3% (inactive). Further, the GFP response vs DMSO in [2] is 107% (inactive); in assay [4], 122% (inactive). Moreover, the percent response of DMSO control in assay [3] was 98.6% (inactive). For the same molecule, the GFP response, % of DMSO in [5] is 103% (inactive). In assay [6], this molecule gave a double positive events of 61.5%. Further, the vesicle binding response in assay [6] is 167% (inactive). The inhibition is 3.67% (inactive) in assay [7], -3.11% (inactive) in [11] and 6% (inactive) in assay [15]. The superoxide response (% of plate) in assay [8] was 106% (inactive). Further, the aptamer binding inhibition in assay [9] was -3% (inactive). Also, the response in assay [10] is -4.79% (inactive); in assay [12], -0.38% (inactive). In addition, the binding (% of control) in assay [13] is 99.3% (inactive). Further, in assay [14], the efflux inhibition (fraction of control) is -0.06 (inactive). Also, the differentiation response in assay [16] was -26.4% (inactive).
As for `CC(=O)OCC[N+](C)(C)C`, the percent of DMSO control GFP in assay [1] is 95.9% (inactive). For the same molecule, the GFP response vs DMSO in assay [2] is 116% (inactive); in assay [4], 83.6% (inactive). In addition, in assay [3], the percent response of DMSO control was 101% (inactive). Besides, the GFP response, % of DMSO in assay [5] is 105% (inactive). Also, the double positive events in assay [6] was 61.2% and 60.9%. Also, in assay [6], the vesicle binding response is 178% (inactive) and 161% (inactive). Besides, the inhibition in [7] is -20.7% (inactive) and 1.44% (inactive); in assay [11], -8.61% (inactive) and -2% (inactive); in [15] it was 6% (inactive) and 10% (inactive). For the same molecule, the superoxide response (% of plate) in assay [8] was 90.4% (inactive) and 67.4% (inactive). Further, in assay [9], the aptamer binding inhibition was 4% (inactive) and 1% (inactive). The response in [10] was -3.17% (inactive) and -8.19% (inactive); in assay [12], 2.52% (inactive) and -3.48% (inactive). The binding (% of control) in [13] is 102% (inactive) and 106% (inactive). The efflux inhibition (fraction of control) in [14] was 0.09 (inactive) and 0 (inactive). Further, the differentiation response in assay [16] is 2.46% (inactive) and -2.03% (inactive).
For the molecule `COc1ccc(NC(=O)CC(c2ccccc2)c2ccco2)cc1` (stereo not drawn), the percent of DMSO control GFP in assay [1] was 103% (inactive). In addition, the GFP response vs DMSO is 97.2% (inactive) in assay [2] and 86.8% (inactive) in assay [4]. Besides, the percent response of DMSO control in assay [3] is 105% (inactive). The GFP response, % of DMSO in [5] is 96.8% (inactive). In addition, the double positive events in [6] stood at 62.8%. Besides, the vesicle binding response in assay [6] was 164% (inactive). Moreover, the inhibition was -15% (inactive) in [7], -3.8% (inactive) in assay [11] and 3% (inactive) in assay [15]. Moreover, the superoxide response (% of plate) in [8] was 91.5% (inactive). In addition, the aptamer binding inhibition in [9] is 2% (inactive). For the same molecule, the response in assay [10] was -5.85% (inactive); in [12], 3.58% (inactive). For the same molecule, the binding (% of control) in assay [13] was 100% (inactive). Besides, the efflux inhibition (fraction of control) in [14] was -0.07 (inactive). Further, the differentiation response in assay [16] is 1.22% (inactive).
For `CC1(C)CC(C(CC(=O)O)c2ccccc2)CCO1` (stereo not drawn), in assay [1], the percent of DMSO control GFP is 97.6% (inactive). In addition, the GFP response vs DMSO was 103% (inactive) in [2] and 109% (inactive) in assay [4]. Further, the percent response of DMSO control in assay [3] is 99.6% (inactive). For the same molecule, in [5], the GFP response, % of DMSO is 102% (inactive). The molecule also registered a double positive events in assay [6] of 58.1%. Further, the vesicle binding response in [6] is 155% (inactive). Also, the inhibition in assay [7] was -1.79% (inactive); in assay [11], 48.1% (inactive); in assay [15] it was 2% (inactive). Also, the superoxide response (% of plate) in assay [8] is 99.7% (inactive). The aptamer binding inhibition in assay [9] is 0% (inactive). The response in [10] was -5.23% (inactive); in [12], -5.35% (inactive). The binding (% of control) in assay [13] is 95.7% (inactive). The efflux inhibition (fraction of control) in [14] was 0.05 (inactive). Also, in assay [16], the differentiation response was 37.6% (inactive).

Values taken from PubChem BioAssay.
